In PubChem BioAssay (Tox21):
Records with an inconclusive call do not appear. A number with no mark means an inactive call. Activity calls are given as the source filed them. The call rests on the fitted dose curve; in most records, active means well fitted cell-killing curve with a large enough effect in the repeat runs; inconclusive means weak or mixed curves, or effect the other way; inactive means flat fitted curve, though single readings scatter.

Assay: qHTS assay to identify small molecule agonists of the TGF-beta/Smad signaling pathway - cell viability counter screen (AID 1346829); further: top concentration of the series differs between compounds; nearly all actives have a fitted effect of over 45% in size
Conditions: SBE-bla HEK293T viability, CellTiter-Glo luminescence, 5 h; series mostly up to 76.8 µM; activity change, negative = cytotoxicity: at the top concentration
In short: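 Tox21 qHTS format: SBE-bla HEK 293T cells treated with DMSO-dissolved compounds for 5 hr; CellTiter-Glo luminescence after 30 min at room temperature.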
On the % scale 0 is the no-effect control and ±100 the full control effect.

SMILES | activity change, negative = cytotoxicity | outcome
CN1CCC(=C2c3ccccc3CC(=O)c3sccc32)CC1 | 20.7% [at 35.3 µM] | 
OC[C@]1(O)OC[C@@H](O)[C@H](O)[C@@H]1O |  | inactive
CCCCC/C=C\CCC=O | -4.1% | 
CCCC(=O)O[C@]1(C(=O)CO)CC[C@H]2[C@@H]3CCC4=CC(=O)CC[C@]4(C)[C@H]3[C@@H](O)C[C@@]21C | 4.31% [at 35.3 µM] | 
COC(=O)CCSCCC(=O)OC | -5.87% | 
CC(=O)c1ccccc1O | 1.31% | 
CC(NC(CCc1ccccc1)C(=O)O)C(=O)N1C(=O)N(C)CC1C(=O)O (stereo not given) | 12.6% [at 35.3 µM] | 
NC(=O)c1ccc(N)cc1 | 6.56% | 
CC(C)OC(=O)c1ccccc1 | 0.414% | 
Nc1c2c(nc3ccccc13)CCCC2O (stereo not given) | 2.66% [at 35.3 µM] | 
CCCCCCCCCCCCCCCCC | 0.14% | 
COC(=O)CC(C)=O | 8.55% | 
COc1ccc2c(c1)c(CC(=O)OCC(=O)O)c(C)n2C(=O)c1ccc(Cl)cc1 | 7.52% [at 35.3 µM] | 
CCN1CCC[C@H]1CNC(=O)c1c(O)c(Cl)cc(Cl)c1OC | -0.594% [at 35.3 µM] | 
O=C(O)c1ccccc1OP(=O)(O)O | -2.27% [at 35.3 µM] | 
CCOC(C)(C)C | -5.52% | 
Nc1nc2c(ncn2COC(CO)CO)c(=O)[nH]1 | 1.61% [at 35.3 µM] | 
CCCCCCCCCCCCCC=O | 12.8% [at 6.97 µM] | 

SMILES | activity change, negative = cytotoxicity | outcome
c1cnc(N2CCN(Cc3ccc4c(c3)OCO4)CC2)nc1 | -6.37% [at 35.3 µM] | 
CC/C=C\CC/C=C/C(OCC)OCC | 25.5% | 
NCCc1cnc[nH]1 | -13.3% [at 35.3 µM] | 
CCC(=O)OC(C)c1ccccc1 (stereo not given) | -6.03% | 
COc1c(N2C[C@@H]3CCCN[C@@H]3C2)c(F)cc2c(=O)c(C(=O)O)cn(C3CC3)c12 | 0.555% [at 35.3 µM] | 
O=S(O)CO | -5.98% | 
O=c1n(CCO)c(=O)n(CCO)c(=O)n1CCO |  | inactive
CCCCOCCOCCOCCCC | 0.788% | 
CO[C@]12C[C@@H](COC(=O)c3cncc(Br)c3)CN(C)[C@@H]1Cc1cn(C)c3cccc2c13 | 5.33% [at 35.3 µM] | 
CCc1ccc(O)c(OC)c1 | 1.7% | 
CCCCCCCCS(=O)(=O)Cl | -2.72% | 
CCO[Si](CCC1CCC2OC2C1)(OCC)OCC (stereo not given) | 9.64% | 
NC(=O)c1ccc([N+](=O)[O-])cc1 | -3.99% | 
CS(=O)(=O)O | -6.18% | 
O=C(O)CCCc1ccccc1 | -16% [at 35.3 µM] | 
O=Cc1cccc([N+](=O)[O-])c1 | 1.87% | 
N=c1nc(N2CCCCC2)cc(N)n1O | -4.86% [at 35.3 µM] | 
